Reference: PubChem BioAssay AID1851 (National Center for Advancing Translational Sciences (NCATS), 2009)
Among all 16,000 compounds or so, about 5,700 (36%) were called active. Roughly 24% stayed inconclusive and do not appear here. Some of the results follow. Unmarked numbers belong to inactive results. The call rests on the fitted dose curve; in most records, active means well fitted curve in the direction sought with a large enough effect; inconclusive means small, poorly fitted or top-dose-only effect, or effect the other way; inactive means no such curve, though single readings can be large or run the other way.

The molecules below were run against Cytochrome P450 1A2 (Homo sapiens) (UniProt P05177) (assay: Cytochrome panel assay with activity outcomes). Settings: recombinant CYP, pro-luciferin dealkylation, luminescence, p450-cyp1a2; series mostly up to 57.1 µM; activity, negative = inhibition: at the top concentration.
On the % scale 0 is the no-effect control and ±100 the full control effect.

Sequence of Cytochrome P450 1A2 (Homo sapiens) (P05177 whole entry, looked up): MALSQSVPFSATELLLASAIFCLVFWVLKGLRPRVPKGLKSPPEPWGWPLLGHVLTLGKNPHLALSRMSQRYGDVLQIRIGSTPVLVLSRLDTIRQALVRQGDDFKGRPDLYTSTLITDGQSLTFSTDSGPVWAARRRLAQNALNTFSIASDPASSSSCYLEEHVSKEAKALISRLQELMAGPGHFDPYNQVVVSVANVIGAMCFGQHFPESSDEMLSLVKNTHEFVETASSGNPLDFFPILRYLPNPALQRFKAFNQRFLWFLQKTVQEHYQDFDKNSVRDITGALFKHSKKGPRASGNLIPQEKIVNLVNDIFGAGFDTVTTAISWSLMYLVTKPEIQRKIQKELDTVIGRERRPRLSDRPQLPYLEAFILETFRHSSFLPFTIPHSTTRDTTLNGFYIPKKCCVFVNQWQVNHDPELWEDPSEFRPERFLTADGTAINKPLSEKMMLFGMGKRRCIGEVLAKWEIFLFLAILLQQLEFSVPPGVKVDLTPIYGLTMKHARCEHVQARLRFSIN

Row | SMILES | activity, negative = inhibition | AC50
1 | CCOC(=O)N1CCC(NC(=O)CCC(=O)N2CC(C)Oc3ccc(C)cc32)CC1 (stereo not given) | -20.3% | 
2 | CCCN(CCC)S(=O)(=O)c1ccc(C(=O)O)cc1 | 0.818% [at 25.6 µM] | 
3 | O=c1c(C=Nc2ccc(Oc3ccccc3)cc2)c[nH]n1-c1cccc(Cl)n1 | -27.8% | 
4 | CS(=O)(=O)Nc1cccc(-c2nc(NCc3ccccc3)c3ccccc3n2)c1 |  | 2.51 µM (active)
5 | Cc1ccc(S(=O)(=O)NC(=O)Nc2ncn[nH]2)cc1 | -21.4% [at 2.29 µM] | 
6 | Nc1cc(-c2ccncc2)c[nH]c1=O |  | 15.8 µM (active)
7 | COc1ccc(Oc2ncc3ncc(=O)n(Cc4cccs4)c3n2)cc1 |  | 10 µM (active)
8 | CCOC(=O)N/N=C1/C[C@@H](O)[C@@H](O)[C@@H]2[C@@H]3C(=O)N(Cc4ccccc4)C(=O)[C@H]3CC[C@H]12 | -4.78% [at 11.4 µM] | 
9 | Cc1cc(C)c(-c2cc([C@H](C)O/N=C\[C@@H](C)[C@H](OCc3ccccc3)C(C)C)on2)c(C)c1 | 5.92% [at 11.4 µM] | 
10 | N#C/C(=C\c1ccc(O)c(O)c1)C(N)=O |  | 39.8 µM (active)
11 | CN(C)c1ncnc2ccc(-c3ccccc3C#N)cc12 |  | 0.398 µM (active)
12 | CN(C)CCN1C(=O)C(O)=C(C(=O)c2cc3ccccc3o2)C1c1ccccn1 (stereo not given) | 21.7% | 
13 | Cc1cc(=Nc2ccc3c(c2)c(N)cc(C)[n+]3C)nc(N)n1C | -5.28% [at 2.29 µM] | 
14 | C=CCOc1cccc(CNn2cn[nH]c2=S)c1 |  | 3.16 µM (active)
15 | Cn1c(=O)cc(SCC(=O)NCCCN2CCOCC2)c2ccc(Cl)cc21 | -14.7% | 
16 | COc1cccc(NC(=S)NNC(=O)C(C)n2nc(C)c([N+](=O)[O-])c2C)c1 (stereo not given) | -23.7% | 
17 | Cc1cccc(N2CCN(CC(=O)Nc3ccc(-n4cnnn4)cc3)CC2)c1C | 1.94% | 
18 | O=C1CN(c2nc(-c3ccccc3)c3cc(Br)ccc3n2)c2ccccc2N1 |  | 2.51 µM (active)
19 | Cc1[nH]c2ccccc2c1-c1cc(-c2cc(-c3c(C)[nH]c4ccccc34)nc(N)n2)nc(N)n1 |  | 0.398 µM (active)
20 | CS(=O)(=O)N(CC(=O)Nc1cccc(F)c1)c1cccc([N+](=O)[O-])c1 | -3.74% | 
21 | Cc1ccc(S(=O)(=O)NC(=O)OC23COCN2COC3)cc1 | 7.51% [at 11.4 µM] | 
22 | COc1ccc(OCc2nnc(SCC(=O)N3c4ccccc4Sc4ccc(Cl)cc43)o2)cc1 | -0.153% | 
23 | Cn1c(CCNC(=O)c2ccccc2Cl)n[nH]c1=S | -6.55% | 
24 | COc1ccc(/C=N/NC(=O)CCCC(=O)NC2CCCCC2)cc1 |  | 11.2 µM (active)
25 | CCS(=O)(=O)c1ccc2c(c1)N(S(C)(=O)=O)CC(C(=O)NCCOC)O2 (stereo not given) | 2.25% | 

Row | SMILES | activity, negative = inhibition | AC50
26 | O=C(Cn1ccc(=O)[nH]c1=O)Nc1ccc(C(=O)O)c(O)c1 | -16.5% [at 2.29 µM] | 
27 | Cc1ccc(NC(=O)CC2CS(=O)(=O)CC2CC(=O)Nc2ccc(C)c(C)c2)cc1C (stereo not given) | -2.75% | 
28 | NCCNCC1CCNCC1 | -3.59% [at 2.29 µM] | 
29 | C=C[C@]1(C)C[C@H](OC(=O)CO)[C@]2(C)C3C(=O)CC[C@]3(CC[C@H]2C)[C@H](C)[C@H]1O (stereo not given in full) | -21% [at 2.29 µM] | 
30 | COc1ccc(CNCCc2ccccc2)cc1OCC(N)=O | -6.42% | 
31 | CC(=O)COc1ccc2c(C)c(C)c(=O)oc2c1 |  | 1 µM (active)
32 | CCC(C)[C@H](NC(=O)Nc1ccc(Oc2ccccc2)cc1)C(=O)O (stereo not given in full) | -5.08% | 
33 | O=S(=O)(c1ccccc1)N1CCC2(CCN(c3ncccn3)CC2)CC1 | 5.5% | 
34 | CC1Cc2ccccc2N1C(=O)CN1C(=O)COc2ccccc21 (stereo not given) | -14.8% | 
35 | N#Cc1nc(-c2ccc(OCc3ccccc3)cc2)oc1NCCN1CCOCC1 | -24.4% | 
36 | N#CCCn1c(=O)cnc2cnc(N3CCOCC3)nc21 |  | 10 µM (active)
37 | CC(C)NC(=O)N1CC[C@@]2(CCCN(S(=O)(=O)c3ccccc3)C2)C1 | -2.4% | 
38 | CCCCC(=O)OCc1cn(-c2ccc(Cl)cc2)nn1 |  | 0.447 µM (active)
39 | C(/C=C\c1ccccc1)=Nc1ccc2c(c1)Cc1ccccc1-2 |  | 0.398 µM (active)
40 | Fc1ccc(C2CC(c3ccco3)=NN2c2ccccc2)cc1 (stereo not given) |  | 1.12 µM (active)
41 | CCc1n[nH]c(=S)n1/N=C/c1ccc2c(c1)OCO2 |  | 2.24 µM (active)
42 | O=C(O)CCSc1ncnc2nc[nH]c12 | -3.4% [at 11.4 µM] | 
43 | CO[C@]1(C2=NCCN2)COc2ccccc2O1 | -19% | 
44 | COc1ccc(C(=O)N2CCC3(CC2)CCN(c2ncccn2)CC3)cc1 | -11.8% | 
45 | O=c1cnc2cnc(Oc3cccc(Cl)c3)nc2n1Cc1ccc(F)cc1 |  | 15.8 µM (active)
46 | Cc1cc(C)c(-c2noc(C(=O)OC(C)(C)C)c2C(=O)OC(C)(C)C)c(C)c1 | -10.5% | 
47 | O=C(CCc1nc(-c2ccccc2)no1)NCCc1ccccc1 |  | 2.82 µM (active)
48 | CC(O)CN(CCC(N)=O)CCC(N)=O (stereo not given) | 6.43% | 
49 | O=c1cc(CSc2nnc(-c3cccnc3)n2-c2ccccc2F)nc2sccn12 | -0.0564% | 
50 | Cn1cccc1C(=O)N1CCC2(CC1)CN(C(=O)Nc1ccccc1)C2 | -10.3% | 

Row | SMILES | activity, negative = inhibition | AC50
51 | CNc1ccnc(-c2ccccc2C(F)(F)F)n1 |  | 12.6 µM (active)
52 | C[N+](C)(CCCCCC[N+](C)(C)CCCN1C(=O)c2cccc3cccc(c23)C1=O)CCCN1C(=O)c2cccc3cccc(c23)C1=O | 10.6% | 
53 | COc1ccc(CCC(C)Nc2cccc(F)c2)cc1 (stereo not given) |  | 3.55 µM (active)
54 | O=C(c1csnn1)N1CCC2(CC1)CN(c1ccccn1)C2 | -12% | 
55 | Nc1ncnc2c1nc(-c1ccccc1)n2[C@H]1O[C@@H](CO)[C@@H](O)[C@H]1O | -16.8% [at 2.29 µM] | 
56 | C=CCn1c(-c2cccn(Cc3ccccc3)c2=O)n[nH]c1=S | 8.59% | 
57 | CC(C)(C)c1ccc(C(=O)NCCC(=O)NCc2ccco2)cc1 |  | 1.58 µM (active)
58 | O=C1Nc2ccccc2/C1=N/c1sc2c(c1C(=O)NCCc1ccccc1)CCCC2 |  | 2.51 µM (active)
59 | N#C/C(=C/c1cccc(C(F)(F)F)c1)c1nc(CCN2C(=O)c3ccccc3C2=O)cs1 |  | 12.6 µM (active)
60 | COCCNc1ncnc2ccc(-c3ccc(C(=O)N(C)C)cc3)cc12 | -19.4% | 
61 | CC(=O)Nc1ccc(S(=O)(=O)N2CCN(c3nc(NC4CCCC4)c4ccccc4n3)CC2)cc1 | -5.96% | 
62 | Cc1ccc(S(=O)(=O)O[C@H]2C[C@@H](C(C)(C)C)CC[C@@H]2c2ccccc2)cc1 | -22.8% [at 2.29 µM] | 
63 | CC(C)CO/N=C1/C[C@@H](O)[C@@H](O)[C@@H]2[C@H]3C(=O)N(c4ccc(F)cc4F)C(=O)[C@@H]3CC[C@H]12 | 0.352% [at 11.4 µM] | 
64 | O=C(O)c1cc(S(=O)(=O)NCC2CCCO2)ccc1Cl (stereo not given) | -17.5% | 
65 | N#Cc1cccc(-c2nccc(NCc3cccnc3)n2)c1 |  | 0.251 µM (active)
66 | CO[C@H]1COC(=O)C/C=C\[C@H](C)[C@@H](NS(=O)(=O)c2ccc(C)cc2)COC(=O)CCC[C@@H]1C | 1.16% [at 11.4 µM] | 
67 | O=C(Cn1cnc([N+](=O)[O-])n1)N/N=C/c1ccccc1O |  | 4.47 µM (active)
68 | Cc1ccc(NC(=O)c2cccc(N(C)C)c2)cc1NC(=O)c1ccc(O)cc1 |  | 1.26 µM (active)
69 | Cc1cccc2cc(=O)[nH]c(C)c12 |  | 14.1 µM (active)
70 | COCCN1C(=O)C(=O)/C(=C(/O)c2cccc(OC)c2)C1c1ccco1 (stereo not given) | -13.8% | 
71 | COc1ccc(/C(O)=C2/C(=O)C(=O)N(Cc3cccnc3)C2c2ccco2)cc1OC (stereo not given) | 5.59% | 
72 | COc1ccc(Oc2ncc3ncc(=O)n(C4CC4)c3n2)cc1 |  | 5.01 µM (active)
73 | Cc1cc(C(=O)c2cnc(/N=C/N(C)C)s2)cc(C)c1O |  | 12.6 µM (active)
74 | O=C1O/C(=C\Br)CC[C@@H]1c1cccc2ccccc12 | 1.77% | 
75 | Cc1c(Cl)c([N+](=O)[O-])nn1CC(=O)Nc1c(C)n(C)n(-c2ccccc2)c1=O | -2.44% | 

Row | SMILES | activity, negative = inhibition | AC50
76 | CC1(C)Cc2ccccc2C(NNC(=O)c2ccncc2)=N1 |  | 10 µM (active)
77 | CC(C)(C)[Si](C)(C)c1c2c(nc3ccc(OCc4ccccc4)cc13)-c1cccc(=O)n1C2 |  | 5.01 µM (active)
78 | COc1ccc(NC(=O)N2CC[C@@]3(CCCN(C(=O)c4cnccn4)C3)C2)cc1 | -18.8% | 
79 | CCCOc1ccc(CSC(CC(=O)O)C(=O)O)cc1 (stereo not given) | 12.7% | 
80 | CCCCCCCCCCCCCCC/C=C\[C@H](O)[C@@H](NC(=O)CCCCCCCCCCCCC)OC (tested in a mixture with another compound) | -7.38% | 
81 | Cc1cnc(CNc2nc(-c3ccc(N(C)C)cc3)nc3ccccc23)cn1 |  | 3.16 µM (active)
82 | O=C1CCC[C@@H](C(C(=O)OCc2ccccc2)C(=O)OCc2ccccc2)C1 | -9.68% [at 11.4 µM] | 
83 | Cn1c(=NC(=O)CCl)sc2ccccc21 |  | 2.24 µM (active)
84 | Cc1cc(-c2cccs2)nc(-n2cccc2)n1 |  | 3.16 µM (active)
85 | COc1cccc(Cn2c(=O)c(-c3ccccc3)nc3cnc(N4CCN(C)CC4)nc32)c1 | -20.3% | 
86 | O=C(CN(CC1CCCO1)C(=O)CNS(=O)(=O)c1ccc(Cl)cc1)NCCc1ccccc1 (stereo not given) | -20.7% | 
87 | COc1ccc(-n2nc(C(=O)NCC(=O)Nc3ccccn3)c3ccccc3c2=O)cc1 | -4.65% | 
88 | CN1CCN(c2cc(-c3ccccc3C(F)(F)F)ncn2)CC1 |  | 12.6 µM (active)
89 | Cc1cc(C(C#N)c2cccc(Cl)c2)n2ncnc2n1 (stereo not given) |  | 5.01 µM (active)
90 | Clc1ccccc1NN(Cc1ccncc1)c1ccccc1Cl |  | 5.01 µM (active)
91 | Cc1ccc(C2/C(=C(/O)c3ccccc3)C(=O)C(=O)N2CCN2CCOCC2)o1 (stereo not given) | -25.3% | 
92 | O=C(N/N=C1/C[C@@H](O)[C@@H](O)[C@@H]2[C@H]3C(=O)N(c4ccc(F)cc4F)C(=O)[C@@H]3CC[C@@H]12)OCc1ccccc1 | -2.1% [at 11.4 µM] | 
93 | Cc1c(NC(=O)C(C)N2C(=O)c3ccccc3C2=O)c(=O)n(-c2ccccc2)n1C (stereo not given) | 1.41% | 
94 | CCCC/C=C/C(NC(=O)c1ccco1)c1ccccc1 (stereo not given) |  | 5.01 µM (active)
95 | Cc1nc2cnc(Oc3cccc(Cl)c3)nc2n(CCC#N)c1=O |  | 15.8 µM (active)
96 | O=C(Nc1cccc(F)c1)N1CCCC2(CCN(S(=O)(=O)c3ccccc3)CC2)C1 | -20% | 
97 | CC1CCN(CCCn2c(=S)[nH]c3ccc(N4CCOCC4)cc3c2=O)CC1 | -26.7% | 
98 | CCS(=O)(=O)N1CCC(C(=O)NCCCN2CCCC2)CC1 | 15% | 
99 | COCCNC(=O)COC(=O)/C=C/c1cnc2ccccc2n1 |  | 7.08 µM (active)
100 | COc1ccccc1Cn1c(=S)[nH]c2cc(C(=O)N3CCN(C)CC3)ccc2c1=O | -25.6% | 
